Counter-ions that a name gives are not always drawn. ± gives the standard deviation.
Each compound was assayed on Danio rerio Tg(wt1b:EGFP) embryo, pronephros (assay: glomerular separation, fold change vs DMSO control; higher = glomeruli further apart (abnormal)). Conditions: 25 µM; exposure: 24-48 hpf.
Procedure, shortened: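 In HEPES-buffered E3 with 0.003% PTU and 0.5% DMSO, dechorionated Tg(wt1b:EGFP) zebrafish embryos were exposed to 25 μM compound from 24 to 48 hpf at 28.5°C. Pronephroi were then imaged dorsally at 470 nm in 10 z-slices, in 96-well plates filled with agarose. On maximum projections, a Fiji macro turned 16 manually placed reference points into distances and angles, and values more than 2 SD from the feature mean were excluded. Features are fold changes relative to the mean of DMSO-treated embryos from the same day.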

| Structure (SMILES) | glomerular separation |
| --- | --- |
| CC(C)(Oc1ccc(Cl)cc1)C(=O)O [Clofibric acid] | 1.17 ± 0.56 |
| Cc1scc2c1N(C(=O)CN1CCN(C)CC1)c1ccccc1NC2=O [Telenzepine dihydrochloride] | 0.967 ± 0.17 |
| Nc1nc2[nH]cc(CCc3ccc(C(=O)N[C@@H](CCC(=O)O)C(=O)O)cc3)c2c(=O)[nH]1 [Pemetrexed disodium] | 0.831 ± 0.39 |
| CCCCCCC[N+](CC)(CC)CCCCc1ccc(Cl)cc1 [Clofilium tosylate] | 0.78 ± 0.37 |
| NC[C@H]1O[C@H](O[C@H]2[C@H](O)[C@@H](O[C@H]3O[C@H](CO)[C@@H](O)[C@H](N)[C@H]3O)[C@H](N)C[C@@H]2N)[C@H](N)C[C@@H]1O [Tobramycin] | 1.49 ± 0.73 |
| Clc1ccc(CSC(Cn2ccnc2)c2ccc(Cl)cc2Cl)cc1 (stereo unspecified) [Sulconazole nitrate] | 2.88 ± 1.5 |
| CC1(C)S[C@@H]2[C@H](NC(=O)Cc3ccccc3)C(=O)N2[C@H]1C(=O)O [Benzylpenicillin sodium] | 0.915 ± 0.33 |
| CC(C)(O/N=C(\C(=O)N[C@@H]1C(=O)N2C(C(=O)[O-])=C(C[n+]3ccccc3)CS[C@H]12)c1csc(N)n1)C(=O)O [Ceftazidime pentahydrate] | 0.761 ± 0.12 |
| CCOC(=O)C1=C[C@]2(CC)CCCN3CCc4c(n1c1ccccc41)[C@@H]32 [Vinpocetine] | 1.08 ± 0.2 |
| COc1ccc(Cl)cc1C(=O)NCCc1ccc(S(=O)(=O)NC(=O)NC2CCCCC2)cc1 [Glibenclamide] | 0.804 ± 0.39 |
| CC(=O)c1ccc(S(=O)(=O)NC(=O)NC2CCCCC2)cc1 [Acetohexamide] | 0.839 ± 0.25 |

Reference: the supplement of paper PMC7366291
